Results filed as inconclusive are left out. A call without a number means that no potency is given here. Calls of active or inactive are those of the source. Calls follow the shape of the dose curve; as a rule, active = well fitted activation curve with a large enough effect; inconclusive = small, poorly fitted or top-dose-only effect; inactive = no such curve, though single readings can be large or run the other way.

The text below walks through data of PubChem BioAssay AID492949 (National Center for Advancing Translational Sciences (NCATS), 2010).
Potency is read from the fitted curve at half-maximal effect.

Relaxin receptor 1 (Homo sapiens), sequence (Q9HBX9 whole entry, looked up): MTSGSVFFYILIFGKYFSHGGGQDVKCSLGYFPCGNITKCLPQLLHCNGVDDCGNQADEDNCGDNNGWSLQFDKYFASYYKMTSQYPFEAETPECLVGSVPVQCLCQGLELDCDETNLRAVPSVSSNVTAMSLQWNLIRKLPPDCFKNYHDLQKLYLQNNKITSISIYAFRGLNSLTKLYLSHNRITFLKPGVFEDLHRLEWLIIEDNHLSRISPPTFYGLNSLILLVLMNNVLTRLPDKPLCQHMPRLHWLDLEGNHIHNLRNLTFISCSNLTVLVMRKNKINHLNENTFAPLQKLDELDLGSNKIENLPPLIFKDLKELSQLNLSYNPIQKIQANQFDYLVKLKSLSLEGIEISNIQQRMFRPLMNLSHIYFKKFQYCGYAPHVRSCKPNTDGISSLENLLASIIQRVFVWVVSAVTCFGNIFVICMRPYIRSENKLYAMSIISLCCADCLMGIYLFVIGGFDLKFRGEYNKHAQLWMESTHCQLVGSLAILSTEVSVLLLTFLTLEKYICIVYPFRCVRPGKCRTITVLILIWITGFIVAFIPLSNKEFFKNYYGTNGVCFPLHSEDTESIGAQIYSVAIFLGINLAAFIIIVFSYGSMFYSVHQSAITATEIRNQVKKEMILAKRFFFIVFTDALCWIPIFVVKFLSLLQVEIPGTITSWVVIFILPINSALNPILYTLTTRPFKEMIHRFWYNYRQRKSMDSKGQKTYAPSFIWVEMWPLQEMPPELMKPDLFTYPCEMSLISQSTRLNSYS

The assay concerns the target Relaxin receptor 1 (Homo sapiens) (UniProt Q9HBX9). Kind of assay: qHTS Assay for Agonists of the Relaxin Receptor RXFP1: THP1 Hit Validation. Also: nearly all actives have a fitted effect of over 60% in size. The conditions noted are these: THP1-RXFP1 cells, cAMP TR-FRET, 30 min; series mostly up to 115 µM. From the text:
The relaxin hormone is involved in the variety of biological functions in normal tissues and diseases. The role of relaxin is well-established in female reproduction and parturition, mammary gland and endometrial development, maintenance of myometrial quiescence during pregnancy. Relaxin signaling through its G protein-coupled receptor (GPCR) RXFP1 results in ECM remodeling through regulation of collagen deposition, cell invasiveness, proliferation and overall tissue homeostasis. […] Recombinant human relaxin (rhRlx) is currently being tested in clinical trials as a protective agent in congestive heart failure, in treating severe preeclampsia, and as an anti-fibrotic agent in systemic sclerosis.
Upon relaxin binding RXFP1 activation leads to the activation of adenylate cyclase (AC) via Gs. cAMP will activate PKA, which phosphorylates many signaling proteins. Thus, detection of cAMP increase is an easy and reliable indication of relaxin receptor activation. To screen for agonists of the relaxin receptor, a THP1 cell line stably transfected with RXFP1 was used. RXFP1 activation was assayed by changes in cAMP levels as detected with a time-resolved fluorescence energy transfer (TR-FRET) cAMP detection kit.
NIH Chemical Genomics Center [NCGC]
NIH Molecular Libraries Probe Production Centers Network [MLPCN]
Assay Submitter (PI): Alexander Agoulnik
NCGC Assay Protocol Summary:
This is a cell-based assay for cAMP second messenger response to screen for agonists of the RXFP1 receptor. The assay was conducted in the presence of a PDE4 inhibitor (Ro 20174). The cells were lysed and the cAMP levels were measured with a TR-FRET cAMP kit. Presence of cAMP in the cell lysate disrupts binding between the cryptate-labeled anti-cAMP and d2-labeled cAMP pair, leading to a decrease in the TR-FRET signal. Data were normalized to the controls for basal activity (buffer only) and 100% activity (29 nM porcine relaxin). The EC50 values were determined from concentration-response data modeled with the standard Hill equation
1536-well assay protocol for the THP1 RXFP1 cAMP assay:
(1) Add 3 ul THP1 RXFP1 cell culture. 2000 cells/well in DMEM/F12, 10% FBS, 1x Pen/Strep (dispensed offline with MultiDrop Combi).
(3) Add 23 nl compounds in DMSO solution. Final concentration was 0.5 - 58 uM.
(4) Incubate 30 min at 37C, 5% CO2.
(5) Add 1 ul cAMP-d2 in lysis buffer (HTRF cAMP HiRange kit, CisBio).
(6) Add 1 ul anti-cAMP antibody-cryptate in lysis buffer (HTRF cAMP HiRange kit, CisBio).
(7) Incubate 30 min at room temperature.
(6) Detect the assay plate in a ViewLux plate reader (PerkinElmer) with Ex=320 nm, Em1=615 nm and Em2=665 nm.
Keywords: relaxin, RXFP1, RXFP2, G-protein coupled receptor, cAMP, agonist, high throughput screening, MLSMR, MLSCN, NIH Roadmap, qHTS and NCGC
In general terms: In qHTS, concentration-response curves come from the screen itself.
Regarding `Cc1ccc(CN(C)C(=O)c2ccc3c(c2)NC(=O)CS3)o1`, the Potency entry was “inactive”. As to `CCOC(=O)c1sc(=NC(=O)c2ccc(S(=O)(=O)N(C)c3ccccc3)cc2)n(C)c1C`, the Potency is 34.6 µM (active).

On to `COc1ccc(OC)c(CNC(=O)C2CCN(C(=O)N(C)C)CC2)c1`, for which the Potency result was “inactive”. In the case of `Cc1cccc(-c2nnc(SCC(=O)NC3CC3)n2C)c1` it was “inactive”; in that of `CC(NC(=O)c1ccccc1NC(=O)c1ccco1)C(=O)O` (stereo not given), “inactive”; in that of `CCn1c(=O)c2cc(C(=O)Nc3cccc(C(C)=O)c3)sc2c2ccccc21`, “inactive”. As to `O=C(O)CCSc1ccc2ccccc2n1`, the Potency was 19.4 µM (active). The same measure for `Cc1cc(C)c(C(=O)CSc2n[nH]c(=O)n2C2CC2)cc1C`: “inactive”; for `COC(=O)c1sc(N2C(=O)C(O)=C(C(=O)c3ccc(C)o3)C2c2ccc(F)cc2)nc1C` (stereo not given): 2.75 µM (active). `CCc1nnc(NC(=O)CSc2nc(C)nc3c2c(=O)n(C)c(=O)n3C)s1`: the Potency is 10.9 µM (active). Turning to `Cc1ccc2[nH]c3c(=S)nc[nH]c3c2c1`, the Potency was 6.9 µM (active).

Take `CC1(C)O[C@@H]2[C@H](O1)[C@@H](COS(=O)(=O)O)O[C@H]2n1cnc2c(N)ncnc21`: the Potency is 5.48 µM (active). In the case of `CCN(c1ccccc1)S(=O)(=O)c1ccc(OC)c(NC(=O)C2CC(=O)N(Cc3ccccc3)C2)c1` (stereo not given) it was “inactive”. In the case of `Cc1cccn2c(=O)c(/C=C3\SC(=S)NC3=O)c(NCCCN3CCOCC3)nc12` it was 4.88 µM (active); in that of `C=CCOc1c(Cl)cc(CNc2ccc(N(C)C)cc2)cc1OC`, “inactive”. In the case of `CC[n+]1ccc(/C=C/c2ccc(N(C)C)cc2)c2ccccc21`, the Potency entry is “inactive”. The same measure for `Cc1cc(C)n2nc(C(=O)Nc3ccc4c(c3)OCCO4)nc2n1`: 8.68 µM (active). The same measure for `NS(=O)(=O)c1ccc(CCNC(=O)C2CCN(c3ncnc4c3nc3n4CCCCC3)CC2)cc1`: 27.5 µM (active); for `O=C1/C(=C/c2ccc(O)c(O)c2)Oc2cc(O)ccc21`: “inactive”. In the case of `CCCN(CCC)S(=O)(=O)c1cc(CN2C(=O)c3cccnc3C2=O)ccc1OC` it was 24.5 µM (active); in that of `CC(C)n1cnc2c(N(C)c3cccc(Cl)c3)nc(N(CCO)CCO)nc21`, “inactive”; in that of `CN(C)c1ccc(C(=S)N2CCN(S(=O)(=O)c3ccccc3)CC2)cc1`, “inactive”. Take `CCOC(=O)CNC(=O)CSc1nc2c(C)cccc2cc1CC`: the Potency was 19.4 µM (active).

For the compound `O=C(O)c1ccc(CN2C(=O)c3ccc(C(=O)O)cc3C2=O)cc1`, the Potency result is “inactive”. For `CC(C)(C)C(=O)Nc1ccccc1C(=O)NCc1ccco1`, the Potency result is “inactive”. Consider `Cc1cc(C)c(NC(=O)CS(=O)CC(=O)Nc2ccc(F)cc2F)c(C)c1` (stereo not given), for which the Potency result is “inactive”. Regarding `O=C(Nc1cc(S(=O)(=O)N2CCOCC2)ccc1N1CCOCC1)c1cn2ccccc2n1`, the Potency is 8.7 µM (active). With `O=C(Nc1ccccc1C(=O)NCc1ccco1)c1ccccc1`, the Potency result was “inactive”.

Take `COc1ccc(CC(=O)N/N=C/c2cccnc2)cc1OC`: the Potency result is “inactive”. In the case of `O=C(O)CCNc1ccc(NCCC(=O)O)c2c1C(=O)c1ccccc1C2=O` it was “inactive”; in that of `Brc1ccc(-c2nn3c(-c4ccco4)nnc3s2)o1`, 17.3 µM (active).

As for `CC(C)C(=O)Nc1ccc(Nc2ccccc2)cc1`, the Potency entry is “inactive”. In the case of `O=C(Nc1ccccc1C(=O)N1CCN(c2ccccc2)CC1)c1ccco1`, the Potency entry was “inactive”. The same measure for `Nc1cc2ccncc2c2ccccc12`: “inactive”; for `Cc1cccc(C(=O)Nc2ccccc2C(=O)NCc2ccco2)c1`: “inactive”. As for `CCC1(C)Cc2c(sc3c2c2ncnn2c2nnc(SCC(=O)NCc4ccco4)n32)CO1` (stereo not given), the Potency was 11 µM (active). In the case of `CCC(=O)Nc1ccc(-n2nnnc2SCC(=O)NNC(=O)c2ccco2)cc1` it was “inactive”; in that of `O=C(O)c1cccc(CSc2nnc(Cc3ccccc3)o2)c1`, “inactive”; in that of `Cc1ccc(CN(C)C(=O)c2ccccc2NC(=O)c2ccccc2)o1`, “inactive”. For the compound `CCN(CC)S(=O)(=O)c1ccc(N2CCOCC2)c(NC(=O)c2cccc(C#N)c2)c1`, the Potency is 27.5 µM (active).
